Assay results: PubChem BioAssay (NCI)
About 83,000 compounds went through this panel and 20% of them were active in at least one assay; those are over-represented in the sample as a whole.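 Single-concentration screen, 48 h exposure, 96-well plates. Endpoint: percent growth. Below 10 = active.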 A number with no mark means an inactive call. The source made the active and inactive calls.

Tests used:
Test in all cases: NCI-60 one-dose screen, 48 h (100 = growth as untreated, 0 = no growth, -100 = all killed)
NCI-H23 lung = settings: 10 µM unless noted
NCI-H226 lung = settings: 10 µM unless noted
NCI-H322M lung = settings: 10 µM unless noted
HOP-62 NSCLC = settings: 10 µM unless noted
NCI-H460 lung = settings: 10 µM unless noted
HOP-92 NSCLC = settings: 10 µM unless noted
NCI-H522 lung = settings: 10 µM unless noted
A549/ATCC NSCLC = settings: 10 µM unless noted
786-0 renal = settings: 10 µM unless noted
COLO 205 colon = settings: 10 µM unless noted
DU-145 prostate = settings: 10 µM unless noted
K-562 leukemia = settings: 10 µM unless noted
MALME-3M melanoma = settings: 10 µM unless noted
MDA-MB-231 breast = settings: 10 µM unless noted
RXF 393 renal = settings: 10 µM unless noted
SF-268 CNS = settings: 10 µM unless noted
SF-295 CNS = settings: 10 µM unless noted
SF-539 CNS = settings: 10 µM unless noted
UACC-257 melanoma = settings: 10 µM
M14 melanoma = settings: 10 µM unless noted

Compound	growth (NCI-H23 lung)	growth (NCI-H226 lung)	growth (NCI-H322M lung)	growth (HOP-62 NSCLC)	growth (NCI-H460 lung)	growth (HOP-92 NSCLC)	growth (NCI-H522 lung)	growth (A549/ATCC NSCLC)	growth (786-0 renal)	growth (COLO 205 colon)	growth (DU-145 prostate)	growth (K-562 leukemia)	growth (MALME-3M melanoma)	growth (MDA-MB-231 breast)	growth (RXF 393 renal)	growth (SF-268 CNS)	growth (SF-295 CNS)	growth (SF-539 CNS)	growth (UACC-257 melanoma)	growth (M14 melanoma)
COc1cc2cc(Oc3ccc(NC(=O)Nc4cccc(C(F)(F)F)c4)cc3)c(C)nc2cc1OCCN(C)C	91.2%	104%	117%	105%	99.9%	74.7%	102%	96.7%	88.7%	98.5%	92.5%	10% (active)	84.7%	98.1%	75.9%	107%	81.1%	92%	100%	
CS(=O)(=O)c1ccc(-c2nn(-c3ccccc3)cc2/C=N/NC(=O)c2ccncc2)cc1	97.5%	110%	96.9%	105%	114%	96.3%	84.7%	102%	82.6%	110%	88.8%	62.5%	95.5%	104%	78.2%	101%	102%	101%	96.7%	
CNC(=O)c1cc(N2CCc3cc(NC(=O)Nc4ccc(Cl)c(Cl)c4)ccc32)ccn1	95.9%	95.9%	98.6%	87%	82.5%	88.9%	68.5%	76.3%	67.2%	77.3%	97.1%	78.2%	68.3%	90.9%	-2.71% (active)	104%	71.9%	55.7%	79.8%	
COc1ccc(/C=N/Nc2nc(N/N=C/c3ccc(OC)cc3O)nc(N3CCOCC3)n2)c(O)c1	86.3%	69.4%	59.7%	64.8%	23.5%	88.6%	80.9%	53%	14.7%	63.5%	57.8%	28%	67.6%	70.3%	-16.2% (active)	53.8%	31.3%	47.3%	55.8%	
COc1c([C@@H](CC(C)C)OC(C)=O)ccc2c1C(=O)OCc1cc(C)cc(O)c1O2	23.7%	43.5%	54.3%	24.5%	8.61% (active)	3.04% (active)	20.2%	13.6%	80.5%	9.55% (active)	26.7%	16.9%	19%	35.7%	64.1%	33%	31.8%	55.6%		
COC1=C(c2ccccc2)C(=O)C(OC)=C(c2ccccc2)C1=O	100%	95.5%	106%	89.9%	106%	97.6%	83.8%	74.3%	99.2%	108%	117%	77.2%	112%	94.5%	106%	106%	100%	102%		
Cc1cc(O)c2c(c1)C(=O)C(c1c(C)cc3c(c1O)C(=O)C=CC3=O)=CC2=O	89.9%	97.7%	110%	98.6%	109%	108%	-36.9% (active)	98.6%	37.4%	-19.3% (active)	72.8%	15.4%	-15.2% (active)	62.8%	20.2%	96.8%	107%	108%		
CCCCCCNC(=O)Oc1ccc(/C(=C(\C)c2ccc(OC)cc2)c2ccc(OCCN(C)C)cc2)cc1	84.4%	105%	89%	89.8%	67.6%	50.4%	98%	74.7%	62.3%	90.4%	96.8%	9.79% (active)	1.42% (active)	71.8%	52.1%	78.3%	80.8%	45.3%	9.83% (active)	6.24% (active)
